This is a sample that favours compounds with a hit; in the whole collection about 1.8% have one here.
LYPLA1 counter – LYPLA1 inhibitors, primary screen, counter-screen for PME1 inhibitor project, biochemical, fluorescence polarization, FP-Rh probe ABPP | Acyl-protein thioesterase 1 (Homo sapiens), O75608 | recombinant LYPLA1 | inhibition, % at 5.9 µM | 320,000 tested, 0.16% active | AID 2174, 2009;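 active = inhibition above the mean of all tested compounds plus 3 SD, set per campaign, cut at about 14% in these data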;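 note: inhibitors block serine hydrolase probe labeling of LYPLA1 so polarization falls; 0% = enzyme with DMSO and 100% = wells lacking LYPLA1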
PP1 inh – PP1-alpha phosphatase inhibitors, primary screen, counter-screen for PP5 inhibitor project, biochemical, fluorescence, OMFP substrate, single point | Serine/threonine-protein phosphatase PP1-alpha catalytic subunit (Homo sapiens), P62136 | purified PP1alpha | inhibition, % at 6.7 µM | 320,000 tested, 0.9% active | AID 2235, 2010;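 active = inhibition above the mean inhibition of all tested compounds plus 3 SD, computed separately for each screening campaign, cut at about 15% in these data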
PP5 primary – PP5 phosphatase inhibitors, primary screen, biochemical, fluorescence. purified PP5c, OMFP substrate fluorescence. inhibition, % at 6.7 µM. 320,000 tested, 0.18% active. AID 1987, 2009;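 active = inhibition above the campaign's mean inhibition across all tested compounds plus 3 SD, cut at about 9.5% in these data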;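 note: 0% = DMSO only and 100% = 100 µM cantharidin control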
Fam108B inh – mouse Fam108B serine hydrolase inhibitors, primary screen, counter-screen for RBBP9 inhibitor project, biochemical, fluorescence polarization; 300,000 tested, 0.33% active; inhibition, % at 9.51 µM; recombinant Fam108B, FP-Rh probe fluorescence polarization;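 active = inhibition above the screen mean inhibition plus 3 SD, computed separately per campaign, cut at about 18% in these data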;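 note: inhibitors lower polarization as less probe binds the enzyme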
LYPLA2 counter – LYPLA2 inhibitors, primary screen, counter-screen for PME1 inhibitor project, biochemical, fluorescence polarization, FP-Rh probe ABPP | inhibition, % at 5.9 µM | AID 2177, 2009 | 320,000 tested, 0.38% active | recombinant LYPLA2 | Acyl-protein thioesterase 2 (Homo sapiens), O95372;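 active = inhibition above the screen-wide mean plus 3 SD, limit set per campaign, cut at about 26% in these data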;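 note: 0% = LYPLA2 with DMSO and 100% = wells lacking LYPLA2 enzyme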
Target sequence (O95372 whole entry, looked up): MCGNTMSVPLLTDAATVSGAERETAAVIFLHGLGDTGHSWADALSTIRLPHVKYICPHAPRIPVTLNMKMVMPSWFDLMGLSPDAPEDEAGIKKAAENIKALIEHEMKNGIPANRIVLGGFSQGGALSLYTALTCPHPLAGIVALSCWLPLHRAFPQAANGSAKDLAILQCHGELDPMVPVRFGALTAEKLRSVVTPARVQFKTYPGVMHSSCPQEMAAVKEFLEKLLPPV
PME-1 primary – PME-1 inhibitors via competitive probe labeling, primary screen, biochemical, fluorescence polarization, FP-Rh probe, HTS. Protein phosphatase methylesterase 1 (Homo sapiens), Q9Y570. recombinant PME-1. inhibition, % at 5.9 µM. 320,000 tested, 0.53% active. AID 2130, 2009;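 active = inhibition above the campaign mean of all compounds plus 3 SD, cut at about 26% in these data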;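 note: competitive labeling of PME-1 active site by serine hydrolase directed probe; 0% = PME-1 with DMSO and 100% = wells lacking PME-1 enzyme; inhibitors block probe labeling so polarization falls and inhibition rises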
Target sequence (Q9Y570 whole entry, looked up): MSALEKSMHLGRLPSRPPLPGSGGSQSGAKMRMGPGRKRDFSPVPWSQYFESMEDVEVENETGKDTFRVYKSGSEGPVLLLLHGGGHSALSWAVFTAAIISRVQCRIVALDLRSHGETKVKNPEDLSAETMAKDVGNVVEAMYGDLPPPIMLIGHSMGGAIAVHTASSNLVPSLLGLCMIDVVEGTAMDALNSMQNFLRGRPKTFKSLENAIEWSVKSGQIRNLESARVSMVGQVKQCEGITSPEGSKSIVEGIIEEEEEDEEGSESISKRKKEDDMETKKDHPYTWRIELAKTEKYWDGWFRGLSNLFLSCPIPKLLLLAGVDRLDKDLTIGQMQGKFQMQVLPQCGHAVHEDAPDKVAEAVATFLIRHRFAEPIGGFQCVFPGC
LYPLA2 confirm – LYPLA2 inhibitors, retest, confirmation, counter-screen for PME1 inhibitor project, biochemical, fluorescence polarization, FP-Rh probe ABPP | AID 2232, 2010 | shares compounds with LYPLA2 counter | recombinant LYPLA2 | inhibition, % at 5.9 µM | 1,100 tested, 72% active;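 active = mean inhibition across replicates above the hit cutoff set in the primary screen, cut at about 26% in these data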;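 note: blocked labeling of the enzyme by serine hydrolase FP-Rh probe lowers polarization; 0% = enzyme with DMSO and 100% = wells lacking LYPLA2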
LYPLA2 ABPP – LYPLA2 inhibitors in proteome, late-stage follow-up, gel-based competitive ABPP, fluorescence, assay provider; shares compounds with LYPLA2 counter; rhLYPLA2 in mouse brain proteome, gel ABPP FP-Rh; inhibition, % at 20 µM; 150 tested, 30% active; AID 652029, 2013;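 active = inhibition of LYPLA2 enzyme probe labeling above about 50%, limit read from the data; inactive = inhibition below that limit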;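 note: loss of FP-Rh probe labeling of the LYPLA2 gel band measured as band density; 0% = DMSO only control band and 100% = blank gel background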
The depositor's hits bear a star; . = not tested or not shown.

SMILES | LYPLA1 counter | PP1 inh | PP5 primary | Fam108B inh | LYPLA2 counter | PME-1 primary | LYPLA2 confirm | others
O=C(C1CCC(=O)N1Cc1ccccc1Cl)N1CCN(c2cccc(Cl)c2)CC1 (stereo unspecified) | 6.1 | -4.2 | 0.9 | 1.4 | 33.8* | 10.6 | 31.5*
COc1cccc(/C=N/Nc2ccnc(=O)[nH]2)c1O | -1.4 | 5.3 | -1.7 | -0.5 | -2.0 | 2.4 | .
C=CCc1ccccc1OCC(O)CN1CCN(CCN2C(=O)c3cccc4cccc(c34)C2=O)CC1 (stereo unspecified) | 4.8 | 6.6 | 3.8 | -8.2 | 26.6* | -4.6 | 36.8*
O=C(O)c1cccc2c1C(=O)c1ccc(-c3ccc(F)cc3OCc3ccccc3)cc1S2(=O)=O | -9.1 | 14.1 | 4.0 | . | 34.7* | 11.9 | 29.4*
O=C(CN1C(=O)S/C(=C\c2ccc(O)cc2)C1=O)c1ccccc1 | -7.1 | 1.2 | 2.1 | -0.8 | 34.9* | 16.8 | 32.9*
CC(=O)NCCc1ccc(C(=O)Cn2cnc3ccccc3c2=O)cc1 | 2.3 | 0.2 | 3.0 | -2.8 | 29.4* | -3.0 | 38.8*
O=[N+]([O-])c1ccccc1OCC(O)CN1CCN(CC(O)COc2ccccc2[N+](=O)[O-])CC1 (stereo unspecified) | -0.1 | -2.8 | 2.8 | -0.7 | 44.4* | 3.5 | 49.3*
O=C(O)CN1C(=O)/C(=C\c2cccc(OCc3ccccc3F)c2)SC1=S | 0.1 | 8.3 | 0.7 | 4.1 | -0.1 | 0.0 | .
COc1ccc2c(c1)O[C@H](c1ccc3c(c1)OCO3)[C@@H](O)C2=O | 1.9 | -0.3 | 1.1 | -0.4 | 64.2* | 6.2 | 57.8* | LYPLA2 ABPP=45.0
Cc1ccc(-n2cnn(-c3ccc([N+](=O)[O-])cc3[N+](=O)[O-])c2=O)cc1 | 1.7 | 3.4 | 3.1 | 4.5 | 55.1* | -3.5 | 56.2* | LYPLA2 ABPP=46.0
CO[C@H]1O[C@H](CBr)[C@@H](OC(=O)c2ccccc2)[C@H](O)[C@H]1O | 0.3 | -3.2 | -0.7 | -0.3 | 4.2 | -1.4 | .
CC(C)n1c(SCC(=O)N2CCN(C)CC2)nc2c1c(=O)n(C)c(=O)n2C | -1.4 | -3.0 | -1.1 | -2.0 | -2.9 | -3.6 | .
Cn1nnnc1SCc1ccc(C(=O)Nc2nccs2)cc1 | -2.8 | -1.7 | 2.1 | -4.9 | 0.9 | -10.8 | .
O=C(Oc1ccc(Cl)cc1)c1ccc(N2CCOCC2)c([N+](=O)[O-])c1 | 3.7 | -0.8 | 4.5 | 0.3 | 33.2* | -2.6 | 28.1*
O=C(/C=C/c1ccc([N+](=O)[O-])cc1)N1CCN(Cc2ccccc2)CC1 | 5.5 | -1.7 | -1.6 | -1.4 | 31.8* | 3.8 | 39.5*
CC1(c2ccccc2)NC(=O)N(CC(=O)Nc2ccc3c(c2)OCO3)C1=O (stereo unspecified) | -1.5 | -2.7 | -1.4 | 3.6 | -4.8 | -0.5 | .
Cc1ccccc1/C=N/Nc1nc2ccccc2[nH]1 | 1.5 | 4.4 | 0.7 | 5.3 | 1.3 | -40.5 | .
COc1ccc([C@H]2CC(=O)C=C(c3ccc(F)cc3OCc3ccccc3)C2)cc1OC | 2.2 | 0.6 | 4.9 | . | 26.5* | 2.6 | -4.0
CCNC(=S)NS(=O)(=O)c1ccc(C)cc1 | -0.6 | -1.3 | 0.6 | 1.0 | 6.4 | -0.1 | .
CC(C)CCN1CC(=O)N2Cc3[nH]c4ccccc4c3C[C@H]2C1=O | 2.4 | -0.2 | 1.8 | -0.3 | 60.2* | 0.5 | 55.9* | LYPLA2 ABPP=14.0
CCOC(=O)c1cc(S(=O)(=O)N2CCC(C)CC2)cn1C | -2.5 | -5.0 | 0.7 | -3.5 | -0.4 | 2.2 | .
Cc1ccc(C=NNC(=O)C(NC(=O)c2ccccc2)c2n[nH]c(=O)c3ccccc23)cc1 (stereo unspecified) | . | . | . | . | . | . | . | LYPLA2 ABPP=28.0
Cc1ncc([N+](=O)[O-])n1CC(=O)Nc1ccccc1F | -0.8 | -1.4 | -0.4 | 15.8 | 27.6* | 0.7 | 26.6*
Cc1cccnc1NC(=O)C(c1ccccc1)c1ccccc1 | -0.3 | -1.4 | 2.0 | -1.9 | 26.6* | -6.7 | -0.9
CN(Cc1nc(-c2cccnc2)no1)S(=O)(=O)c1ccc(Br)cc1 | -0.7 | 0.6 | 0.6 | 5.2 | 40.7* | 6.8 | 30.8*
SMILES | LYPLA1 counter | PP1 inh | PP5 primary | Fam108B inh | LYPLA2 counter | PME-1 primary | LYPLA2 confirm | others
CC(C#N)Sc1ncnc2sc(-c3ccccc3)cc12 (stereo unspecified) | -1.8 | 2.9 | 4.6 | 1.4 | -3.1 | 0.9 | .
COc1cccc(C(=O)NCC(=O)N2CCC3(CC2)NCCc2[nH]cnc23)c1 | 0.2 | -2.9 | -0.9 | 3.8 | 2.3 | -3.8 | .
CCCCCCCOc1ccc(OC(=O)c2ccncc2)cc1 | 3.2 | -1.5 | -0.9 | 1.6 | 32.1* | 0.3 | 48.6*
Cc1sc2ncnc(OCC(=O)c3ccc(S(=O)(=O)N4CCCC4)cc3)c2c1C | -8.3 | 3.5 | 3.4 | 2.7 | 27.6* | 6.2 | 15.4
O=C(C1CCC(CNS(=O)(=O)c2cccs2)CC1)N1CCN(c2ccc(Cl)cc2)CC1 (stereo unspecified) | 1.1 | -3.0 | 2.5 | 0.7 | 35.9* | 4.5 | 33.7*
Cc1ncc([N+](=O)[O-])n1CC(=O)Nc1cccc(C(F)(F)F)c1 | 0.4 | 1.8 | -2.6 | -4.3 | 50.9* | -0.8 | 41.4*
COc1ccc(CN(C)S(=O)(=O)c2ccc3c(c2)OCCO3)cc1 | -1.5 | -2.3 | 3.4 | -4.5 | 5.6 | 4.2 | .
Cc1ncc([N+](=O)[O-])n1CC(=O)NC1CCCCCC1 | -4.0 | -5.7 | 1.0 | 6.6 | 27.9* | 2.8 | 32.6*
COc1ccc(S(=O)(=O)N2CCOCC2)cc1C(=O)N1CCCC1 | -3.4 | 0.9 | -0.2 | -2.0 | -1.5 | 1.9 | .
CC(NC(=O)c1cccc(S(=O)(=O)N2CCc3ccccc32)c1)c1ccco1 (stereo unspecified) | -2.0 | -1.2 | -0.7 | . | 0.6 | 4.9 | .
Cc1ccc(C(=O)Nc2cccc(C(=O)N3CCOCC3)c2)cc1Cl | 0.1 | 2.2 | 1.8 | -2.0 | 0.7 | -2.9 | .

Screening results as filed in PubChem BioAssay.
